Bioassay records (PubChem BioAssay)
Compounds with a hit are over-represented: about 11% of the library has one in this group of screens.
Tau fluor cs: counter-screen for tau fibril formation inhibitors. tau K18 P301L Alexa594 fluorescence, heparin fibrillization. Potency, µM (highest dose often 57.7 µM), inactives show at the highest dose activity change, negative = decrease. 280,000 compounds, 0.93% hits. AID 1463; further: potency means the concentration at half of the fitted maximal effect; nearly all actives have a fitted effect of over 55% in size
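Human K18 P301L tau (15 uM unlabeled plus 0.24 uM Alexa 594-labeled, final) in 100 mM sodium acetate pH 7 was mixed with compound and 20 uM heparin and incubated 6 hr at 37 C.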
Tau ThT inhib: inhibitors of human tau fibril formation, thioflavin T binding; P10636; recombinant tau K18 P301L, heparin-induced fibrillization, ThT fluorescence; Potency, µM (highest dose often 57.4 µM), for the others: top-dose activity, negative = inhibition, actives largely listed as inhibitors; 270,000 compounds, 2.1% hits; AID 1460; further: potency means the concentration at half of the fitted maximal effect; nearly all actives have a fitted effect of over 55% in size
Target sequence (P10636 561-689 P618L limits assumed): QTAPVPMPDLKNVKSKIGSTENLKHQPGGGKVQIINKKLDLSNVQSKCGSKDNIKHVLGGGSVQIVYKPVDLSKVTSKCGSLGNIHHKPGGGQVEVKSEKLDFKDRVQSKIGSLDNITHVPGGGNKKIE
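Fibril formation assay: tau K18 P301L at 15 uM with trace Alexa 594 label, heparin inducer 20 uM, pH 7 sodium acetate buffer, 37 C for 6 hr; endpoint ThT signal.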
Coupling enz: coupling enzyme interference in Giardia aldolase counter-screen; 290,000 compounds, 0.67% hits; coupling enzyme system counterscreen, AmpLite Red fluorescence; activity change, negative = inhibition, % at 58.2 µM, hits read low; in the data active means activity change below about -30%
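Compounds tested against the coupling enzymes alone at 57.5 uM final; readout was AmpLite Red fluorescence (525/598 nm) after 20 min at RT.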
Tau fibril FP: blocks human tau fibril formation measured by polarization | P10636 | K18 P301L tau heparin fibrillization, Alexa594 FP, 6 h | Potency, µM (titrated, usually from 57.7 µM), without a hit: at the highest dose activity, negative = inhibition, usual class: inhibitors | 280,000 compounds, 0.39% hits; further: potency means the concentration at half of the fitted maximal effect; nearly all actives have a fitted effect of over 55% in size
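Read-out: fluorescence polarization of Alexa 594-labeled tau (0.24 uM), 555 nm excitation, 632 nm emission. Mixtures held 15 uM unlabeled K18 P301L, compound and 20 uM heparin, pH 7 acetate buffer, incubated 6 hr at 37 C.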
Sfp PPTase inh: inhibitors of Bacillus subtilis Sfp phosphopantetheinyl transferase; Q9F4F7; Biochemical Sfp PPTase activity, qHTS; Potency, µM, inactives show largest response in the series, negative = inhibition, usual class: inhibitors; 310,000 compounds, 3.5% hits; AID 1490;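 further: the enzyme is Sfp with the accession as filed and its product quenches rhodamine fluorescence; potency means the concentration at half of the fitted maximal effect; 0% = enzyme reaction without inhibitor and -100% = no enzyme wells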
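Compounds were incubated with enzyme (final 15 nM) for 15 min at room temperature before substrate addition started the reaction. Fluorescence at 525 nm excitation, 598 nm emission was recorded immediately and after 30 minutes.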
G9a block: blocks human histone lysine methyltransferase G9a. Q96KQ7. 350,000 compounds, 8.8% hits. Potency, µM (top dose mostly 102 µM), without a hit: at the highest dose activity, negative = inhibition, hits mostly inhibitors. G9a H3K9 monomethylation, AlphaScreen, 2 h; further: potency means the concentration at half of the fitted maximal effect; nearly all actives have a fitted effect of over 75% in size
Target sequence (Q96KQ7 913-1193 limits assumed): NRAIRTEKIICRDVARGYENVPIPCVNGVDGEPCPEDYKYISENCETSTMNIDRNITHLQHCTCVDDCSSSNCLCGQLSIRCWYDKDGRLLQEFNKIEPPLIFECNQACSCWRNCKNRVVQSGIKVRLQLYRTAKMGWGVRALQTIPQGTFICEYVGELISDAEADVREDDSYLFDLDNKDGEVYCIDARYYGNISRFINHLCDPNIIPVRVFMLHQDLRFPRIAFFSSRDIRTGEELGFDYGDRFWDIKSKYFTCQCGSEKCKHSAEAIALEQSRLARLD
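Quantitative HTS format: methyltransferase activity on a biotin-tagged H3K9 peptide is measured by AlphaScreen, using a rabbit anti-monomethyl-H3K9 antibody with streptavidin donor and anti-IgG acceptor beads. Final levels are 20 nM enzyme, 500 nM peptide, 20 uM SAM; 2 h RT.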
Starred values were filed as active, the others as inactive; ? = inconclusive; . = not tested or not shown; [ ] = remark or other dose. Unless noted, the call rests on the fitted dose curve; in most records, active means well fitted curve in the direction sought with a large enough effect; inconclusive means small, poorly fitted or top-dose-only effect, or another doubt; inactive means no such curve, though single readings can be large; an effect the other way counts as inactive or inconclusive. Unless noted, on the % scale 0 is the no-effect control and ±100 the full control effect.

SMILES | Tau fluor cs | Tau ThT inhib | Coupling enz | Tau fibril FP | Sfp PPTase inh | G9a block
O=C(NCC(=O)N1CCN(S(=O)(=O)c2cccs2)CC1)c1ccc(Cl)cc1 | 2% | -1% | 1 | 0% | 7% | 9%
O=C(CCS(=O)(=O)c1ccccc1Cl)NCc1ccc(F)cc1 | 0% | -2% | 0 | -3% | -3% | 50µM*
C/C(CC(=O)NC(C)(C)C)=N\NC(N)=S | -5% | -15% | -1 | 2% | 35µM* | 4µM*
Cc1cccc(N2CCN(C(=O)c3ccc4c(c3)NC(=O)C(CSCc3cccc(F)c3)N4)CC2)c1C (stereo not drawn) | . | . | . | . | 89µM* | 10µM*
O=C(CSc1ncnc2nc[nH]c12)c1ccccc1 | 1% | 0% | 5 | -1% | 16µM* | ?
O=C(NCCSc1c(-c2ccccc2)[nH]c2ccccc12)c1cc2ccccc2oc1=O | 7.1µM*[quencher] | ? | -2 | -12% | 19% | ?
CC(C)N1CCc2c(sc(NC(=S)NC(=O)c3ccccc3)c2C#N)C1 | ? | ? | -39* | 10% | 40µM* | 10µM*
Cc1ccc(C(=O)Nc2ccc(Br)cc2)cc1S(=O)(=O)NCc1ccccc1 | ? | 2% | . | ? | . | -1%[59 µM]
O=C(COc1ccc(Br)cc1)Nc1ccccc1C(=O)NC1CC1 | . | . | . | . | . | 5%
COc1ccc(Br)cc1CNCCSc1nnnn1C | 7% | -1% | -1 | 9% | 7% | 56µM*
NC(=S)Nc1cc(Cl)ccc1Cl | -14% | -11% | -2 | -3% | ? | ?
CCOC(=O)Cc1csc(N/N=C\c2ccc(N(C)C)cc2)n1 | . | . | -3 | . | ? | 45µM*
C/C(=N\Nc1nc(C)cc(=O)[nH]1)C1CC1 | -7% | ? | 0 | -16% | 40µM* | 7.9µM*
CCc1ccc(NC(=O)c2ccc3ncsc3c2)cc1 | -12% | -14% | . | -5% | 15% | 1%
O=C(COc1cc(F)ccc1[N+](=O)[O-])N1N=C(c2cccs2)CC1c1ccco1 (stereo not drawn) | . | . | . | . | . | -7%[12.7 µM]
COc1ccc(C2CC(c3ccccc3)Oc3cc(OC)ccc32)cc1 (stereo not drawn) | . | . | -6 | . | ? | .
CCN1C(C)=C(C(=O)OC)C(c2ccccc2)N2C(=O)[C@@]3(C(=O)OC)O[C@@]12C1C(=O)N(C)C(=O)C13 (stereo partly drawn) | -3%[11.6 µM] | -8%[11.5 µM] | 1 | -2%[11.6 µM] | -7% | .
Cc1ccc(C)c(N2CCN(C(=O)C3CCN(c4nc5ccc(C)cc5[nH]4)CC3)CC2)c1 | ? | ? | . | 4% | . | 3%[59 µM]
CC(C)(C)C1C/C(=C/c2ccccn2)C(=O)/C(=C/c2ccccn2)C1 (stereo not drawn) | -25% | 11µM* | 0 | ? | ? | ?
Cc1cc(C)c2ccc(=S)[nH]c2n1 | 3% | -7% | 2 | 0% | ? | 8.9µM*
COc1cccc(NC(=O)C2CCN(S(=O)(=O)c3ccc4[nH]c5c(c4c3)CCCCC5)CC2)c1 | 6.3µM*[quencher] | 3% | . | -14% | . | -39%[59 µM]
COc1ccccc1NS(=O)(=O)c1cc(NC(=O)c2cccs2)ccc1N1CCCCC1 | -11% | ? | 1 | ? | 17% | -12%[59 µM]
O=C1C(Cl)=C(N2CCOCC2)C(=O)N1c1ccc(Br)cc1 | . | . | 4 | . | 1% | 45µM*
COC(=O)/C=C1\SC(=NC(=O)c2cccc(Cl)c2)NC1=O | -7% | -12% | 5 | -10% | 45µM* | 3%[0.0925 µM]
CC1(C)OC2CC3C4CC(F)C5=CC(=O)C=C[C@@]5(C)[C@@]4(F)C(O)C[C@@]3(C)[C@]2(C(=O)CO)O1 (stereo partly drawn) | -29% | -16% | -3 | ? | 17% | -12%[2.33 µM]
CC1CCCC(N2CCN(S(=O)(=O)c3ccccc3)CC2)C1 (stereo not drawn) | . | . | -1 | . | ? | 18µM*
